SENP8 block-1 – SENP8 protease inhibitors, primary screen, biochemical, luminescence. Sentrin-specific protease 8 (Homo sapiens), Q96LD8. purified SENP8, Z-RLRGG-aminoluciferin cleavage. inhibition, % at 10 µM. 330,000 tested, 1.2% active. AID 2540, 2010; in the data active = inhibition above about 50%
Target sequence (Q96LD8 whole entry, looked up): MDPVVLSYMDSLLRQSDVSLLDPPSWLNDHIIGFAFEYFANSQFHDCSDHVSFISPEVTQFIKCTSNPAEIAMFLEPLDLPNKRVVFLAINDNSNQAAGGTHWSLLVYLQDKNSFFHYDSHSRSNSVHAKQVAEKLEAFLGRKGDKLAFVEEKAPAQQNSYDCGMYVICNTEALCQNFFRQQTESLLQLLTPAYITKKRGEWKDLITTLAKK
PPC-1+TRAIL kill – compounds killing PPC-1 cancer cells with TRAIL present, primary screen, TRAIL potentiator project, ATPLite luminescence, uHTS; PPC-1 cells + TRAIL, ATPLite viability luminescence; cell killing (% activity), % at 4 µM or 5 µM; 220,000 tested, 0.41% active;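 active = cell killing above 50% in the first pass at 4 µM, then a duplicate retest at 5 µM averaging 50% or more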;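 note: plate controls were cells with TRAIL plus DMSO for no effect and medium-only wells lacking cells for full effect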
SENP7 block – SENP7 protease inhibitors, primary screen, biochemical, luminescence, uHTS; Sentrin-specific protease 7 (Homo sapiens), Q9BQF6; recombinant SENP7, Z-RLRGG-aminoluciferin luminescence, 40 min; inhibition, % at 5 µM; 330,000 tested, 1.5% active;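 active = inhibition above about 50% at the single test dose, limit read from the data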;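 note: plate controls were DMSO with enzyme for no effect and no enzyme buffer wells for full effect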
SENP6 block – SENP6 protease inhibitors, primary screen, biochemical, luminescence, uHTS | Recombinant SENP6 catalytic domain, aminoluciferin luminescence | inhibition, % at 10 µM | 330,000 tested, 1.8% active | AID 2599, 2010;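 active = inhibition above about 50% at the single tested dose, limit read from the data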;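 note: plate controls were DMSO wells with enzyme for no effect and DMSO wells lacking enzyme for full effect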
Target sequence (Q9GZR1 628-1112 limits assumed): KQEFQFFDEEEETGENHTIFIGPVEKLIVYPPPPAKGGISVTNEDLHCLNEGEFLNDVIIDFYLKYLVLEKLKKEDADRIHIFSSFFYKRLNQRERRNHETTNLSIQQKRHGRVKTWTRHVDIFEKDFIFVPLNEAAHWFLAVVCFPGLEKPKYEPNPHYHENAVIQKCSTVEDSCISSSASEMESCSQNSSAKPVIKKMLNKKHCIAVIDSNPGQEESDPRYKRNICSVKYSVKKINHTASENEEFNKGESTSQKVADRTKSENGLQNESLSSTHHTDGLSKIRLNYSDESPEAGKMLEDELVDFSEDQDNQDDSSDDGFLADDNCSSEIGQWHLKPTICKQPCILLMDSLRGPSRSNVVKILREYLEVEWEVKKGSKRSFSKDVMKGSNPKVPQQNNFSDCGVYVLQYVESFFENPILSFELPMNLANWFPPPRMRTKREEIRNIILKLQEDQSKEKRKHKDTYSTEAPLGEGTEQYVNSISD
SENP8 block-2 – human SENP8 protease inhibitors, primary screen, biochemical, fluorescence, Nedd8 protein substrate, uHTS. Sentrin-specific protease 8 (Homo sapiens), Q96LD8. recombinant SENP8. inhibition, % at 20 µM. 360,000 tested, 0.64% active; in the data active = inhibition mostly above about 40%, no sharp cut-off; inactive = mostly below about 27%
TRAIL sens C8 – viability loss with TRAIL in NB7+C8 cells, primary screen, TRAIL sensitizer project, cell-based, ATPlite luminescence | inhibition (viability loss, TRAIL sensitization), % at 10 µM | 360,000 tested, 1% active | AID 624354, 2012;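 active = compounds causing at least 50% loss of cell viability in the single-dose screen, relative to plate controls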
SENP8 conf-1 – SENP8 protease inhibitors, retest, confirmation, biochemical, luminescence, single concentration | shares compounds with SENP7 block | inhibition, % at 12.5 µM | Recombinant SENP8, Z-RLRGG-aminoluciferin luminescence, 60 min | AID 488912, 2010 | 6,200 tested, 40% active;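 active = mean inhibition across replicates above about 50%, limit read from the data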
SENP6 confirm – SENP6 protease inhibitors, confirmation, biochemical, luminescence, single concentration. shares compounds with SENP7 block. recombinant SENP6, Z-RLRGG-aminoluciferin luminescence. inhibition, % at 12.5 µM. 6,200 tested, 58% active. AID 488915, 2010
SENP7 conf – SENP7 protease inhibitors, retest, confirmation, biochemical, luminescence, single concentration; shares compounds with SENP7 block; recombinant SENP7, Z-RLRGG-aminoluciferin luminescence, 40 min; inhibition, % at 12.5 µM; 6,200 tested, 69% active; AID 488917, 2010
Casp3 select – caspase-3 protease inhibitors, confirmation, selectivity assay for SENP inhibitor project, biochemical, single concentration; AID 488918, 2010; shares compounds with SENP7 block; inhibition, % at 12.5 µM; purified caspase-3, Z-DEVD-aminoluciferin luminescence, 60 min; 6,200 tested, 60% active;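 active = mean inhibition above about 50%, limit read from the data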;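 note: plate controls were enzyme with DMSO for no effect and wells without caspase-3 for full effect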
SENP luc ctr – counter-screen for SENP inhibitors: luminescence interference | shares compounds with SENP7 block | Pre-incubated SENP8/Z-RLRGG-aminoluciferin, luciferase luminescence interference | inhibition, % at 12.5 µM | 6,200 tested, 39% active | AID 488919;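 active = mean inhibition above about 50% when retested at one dose, limit read from the data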;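 note: plate controls were DMSO wells with completed reaction for no effect and substrate without enzyme for full effect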
SENP8 conf-2 – human SENP8 protease inhibitors, confirmation, biochemical, Nedd8 protein substrate, single concentration | shares compounds with SENP8 block-2 | purified SENP8, Nedd8-AMC/pro-Nedd8 cleavage fluorescence, 30 min | inhibition, % at 25 µM | 1,400 tested, 15% active | AID 624319, 2012; in the data active = inhibition mostly above about 39%, no sharp cut-off; inactive = mostly below about 34%
Numbers without * were called inactive; i = inactive; . = not tested or not shown. Most compounds without a hit are left out; they make up all but 3% or so of the library.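 Rule for the calls, unless noted: active = mean inhibition above about 50% in the one-dose retest (limit read from the data); inactive = the rest.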

SMILES	SENP8 block-1	PPC-1+TRAIL kill	SENP7 block	SENP6 block	SENP8 block-2	TRAIL sens C8	SENP8 conf-1	SENP6 confirm	SENP7 conf	Casp3 select	SENP luc ctr	SENP8 conf-2
CC(=O)c1ccc(N(C)C)cc1	-5.6	5.7	-15.3	-10.1	1.3	1.9	.	.	.	.	.	.
CC(=O)N1N=C(c2ccccc2)OC1c1ccc([N+](=O)[O-])s1 (stereo not given)	32.7	1.2	32.8	65.7*	61.2*	-0.5	15.1	24.4	-0.2	-0.9	-1.2	39.1*
CN(C(=O)CS(=O)(=O)c1cccc(Cl)c1)c1ccccc1	-13.3	30.0	1.1	3.8	15.7	-7.4	.	.	.	.	.	.
CC(=O)NS(=O)(=O)c1ccc(Nc2ccc([N+](=O)[O-])c3nonc23)cc1	0.1	32.3	4.2	5.6	24.3*	7.1	.	.	.	.	.	26.4
C/C(=N\NC(=O)c1ccc(F)cc1)c1cccc(NC(=O)c2cccc(F)c2)c1	-9.6	.	-12.5	-14.0	-13.4	5.5	.	.	.	.	.	.
CC(C)C[C@H](NC(=O)N1c2ccccc2NC(=O)[C@@H]1C(C)C)C(=O)N1CCC[C@@H]1C(=O)O	-20.3	.	-16.2	-21.1	55.7*	-26.8	.	.	.	.	.	8.1
COc1cc(O)c(CC=C(C)C)c(O)c1C(=O)CCc1ccc(O)cc1	69.6*	-5.7	12.3	77.4*	54.2*	6.5	41.4	77.2*	82.9*	-2.1	3.9	19.0
O=C(COC(=O)c1ccc([N+](=O)[O-])s1)NCCc1ccccc1	68.2*	.	26.3	62.1*	51.3*	-1.5	84.4*	86.1*	42.0	13.7	0.1	80.1*
O=C(O)CCC(=O)N1CN2CN(C(=O)CCC(=O)O)CC([N+](=O)[O-])(C2)C1	-2.0	2.2	3.2	-15.4	19.2	-21.0	.	.	.	.	.	.
N#CC1=C(N)Oc2c(oc(CO)cc2=O)C1c1cccs1 (stereo not given)	-0.4	-0.6	4.4	22.2	45.2*	-16.7	.	.	.	.	.	30.0
Cc1cccc(NC(=O)CNC(=O)CN2C(=O)NC3(CCCCC3C)C2=O)c1C (stereo not given)	0.4	.	8.5	-5.6	8.8	-1.3	.	.	.	.	.	.
COc1ccc(S(=O)(=O)Oc2ccc3cccc(N)c3c2)cc1	83.8*	.	46.8	86.1*	56.5*	4.6	-0.2	14.9	12.1	5.6	-3.0	32.8
Cc1ccc(NNC(N)=S)cc1Cl	-7.3	12.7	-5.3	-2.5	59.8*	9.0	.	.	.	.	.	16.9
CSc1nnc(-c2ccccc2SC)o1	-3.9	5.2	4.9	17.5	-34.6	-6.2	.	.	.	.	.	.
Cc1c2cnn(CC(=O)NCCN3CCOCC3)c(=O)c2c(C)n1Cc1ccccc1F	.	.	.	.	-2.7	-3.8	.	.	.	.	.	.
CC(C)(C)c1ccc2c(c1)OC(C(=O)N/N=C\c1ccncc1)CO2 (stereo not given)	-6.2	-5.2	-0.5	-14.1	-1.2	-4.5	.	.	.	.	.	.
CCOC(=O)c1c(NC(=O)Cn2nc(C(F)(F)F)cc2C)sc(C)c1C	-1.2	6.2	-3.1	1.0	23.5	1.2	.	.	.	.	.	.
COc1cccc(C2C(C(N)=O)=C(C)Nc3nc(CCCO)nn32)c1 (stereo not given)	-11.6	.	-10.2	-25.5	12.7	-6.7	.	.	.	.	.	.
CCn1c(-c2ccc(N)cc2)nc2ccccc21	6.5	-18.0	3.8	-8.0	-418.8	9.5	.	.	.	.	.	.
O=[N+]([O-])c1ccc(Sc2ccccc2Cl)nc1	-2.1	21.0	-3.4	-11.1	40.3*	-20.2	.	.	.	.	.	8.4
CCOC(=O)c1nn(-c2ccc(C)c(C)c2)c(=O)c2c(N)scc12	3.4	-16.7	8.9	50.6*	60.4*	-3.8	-5.7	2.9	-5.0	6.9	-0.5	48.6*
Nc1nnc2c(n1)CCCC2	49.5	-1.8	36.4	56.2*	87.8*	-15.8	6.2	60.7*	35.5	19.0	-5.9	62.9*
COc1ccc(NC(=S)Nc2ccc3nc(C)c(C)nc3c2)cc1	-1.0	-1.4	-0.3	-11.1	-114.8	-8.6	.	.	.	.	.	.
CN(C)CC(CCCCC(CN(C)C)C(=O)c1ccccc1)C(=O)c1ccccc1 (stereo not given)	-9.9	10.9	-6.2	-7.9	31.1	-9.4	.	.	.	.	.	.
O=C(COC(=O)c1ccc([N+](=O)[O-])s1)NNC(=O)c1ccccc1	74.6*	.	44.9	70.4*	48.3*	5.0	4.8	88.3*	48.5	49.2	1.0	86.2*
COc1ccc(/C=N/NC(=O)c2nn(-c3ccc(Cl)cc3)c(=O)c3c(N)scc23)cc1	18.4	-12.7	14.7	60.7*	48.9*	-3.8	-1.3	45.8	-0.5	27.6	-2.0	61.1*
C#CCOCCOCCOCCNc1nc(N2CCN(C(=O)CCCCCCCCCCNC(=O)Cn3cc(C[C@@H](C)O)nn3)CC2)nc(N2CCN(C(=O)CCCCCCCCCCNC(=O)Cn3cc(C[C@@H](C)O)nn3)CC2)n1	-1.1	.	-9.1	-6.1	14.0	9.4	.	.	.	.	.	.
O=C(O/N=C1\CCCc2ccccc21)C1CC1	-0.4	0.0	2.1	8.2	21.0	-5.3	.	.	.	.	.	.
CSc1nnc(-c2ccccc2N=Cc2c(C)[nH]n(-c3ccc4ccccc4c3)c2=O)c(=O)[nH]1	53.4*	46.2	16.5	77.8*	40.7*	47.4	46.8	62.6*	33.6	66.6*	67.5*	14.9

Screening results from PubChem.
